Bioassay records: PubChem, National Center for Advancing Translational Sciences (NCATS)
D1 antagonist: antagonists of human D1 dopamine receptor; P21728; HEK293 TREx D1 cells, calcium flux, dopamine EC80; hits give low values; activity change, negative = inhibition, % at 10 µM; 360,000 tested, 3.2% active; in the data active = activity change below about -30%
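Tetracycline-induced HEK293 Trex D1 cells, force-coupled to calcium, dye-loaded; compounds added and read 180 s, then EC80 dopamine added and calcium flux tracked kinetically another 180 s.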
D1 potentiator: enhances dopamine response at the human D1 receptor; P21728; HEK293 TREx D1 cells, calcium flux, dopamine EC20 potentiation; potentiation, % at 10 µM; 360,000 tested, 0.036% active; in the data active = potentiation above about 30%
TRHR enhancer: TRH receptor (human) allosteric enhancement. P34981. TRHR cells, fluo-8 calcium fluorescence, EC20 TRH enhancement. enhancement, % at 2 µM. 360,000 tested, 0.66% active. AID 493056; in the data active = enhancement above about 30%
Target sequence (P34981 whole entry, looked up): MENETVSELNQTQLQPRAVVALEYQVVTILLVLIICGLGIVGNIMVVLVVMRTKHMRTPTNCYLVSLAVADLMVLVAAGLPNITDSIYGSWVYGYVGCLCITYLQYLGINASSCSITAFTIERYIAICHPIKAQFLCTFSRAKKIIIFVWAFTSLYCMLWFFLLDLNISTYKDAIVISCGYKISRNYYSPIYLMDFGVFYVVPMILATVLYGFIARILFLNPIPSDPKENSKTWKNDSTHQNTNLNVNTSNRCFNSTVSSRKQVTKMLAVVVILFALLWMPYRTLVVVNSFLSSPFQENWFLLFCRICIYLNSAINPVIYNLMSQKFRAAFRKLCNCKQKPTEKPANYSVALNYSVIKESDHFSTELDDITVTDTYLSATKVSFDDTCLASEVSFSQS
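TRHR-expressing cells loaded with fluo-8 calcium dye were read kinetically (ex 480/em 530) during compound addition, then stimulated with an EC20 of TRH (10 nM final). Enhancement of the Gq-mediated intracellular calcium response was scored.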
TRHR agonist: agonists of human TRH receptor; P34981; TRHR cells, calcium flux fluo-8, FDSS agonist mode; activation, % at 2 µM; 360,000 tested, 0.18% active; AID 493084
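Steps: seed TRHR cells overnight; add fluo-8 no-wash Ca dye, RT 30 min–1.5 h; record 10 s baseline; pin-transfer compounds; monitor fluorescence 1 cycle/s for the agonist window. Calcium increases flag candidate agonists.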
D1 agonist: activates the human D1 dopamine receptor. P21728. HEK293 T-REx D1 cells, calcium flux, agonist mode. activation, % at 2 µM. 360,000 tested, 1% active. AID 504660
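Inducible HEK293 T-REx D1 cells, force-coupled to calcium signalling, were plated at 4000 cells/well with tetracycline and held overnight at 30 C. After no-wash calcium dye loading, compound-evoked calcium rise over 180 s flagged agonists.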
Each line names hits and unclear results; the compound was inactive in the other large screens; ! = not active in a repeat. Shown are actives, neighbours in structure and some others; about 4.6% of the full set was active somewhere. Rule as the data show it, unless noted: active = activation above about 30%; inactive = the rest.

Nc1nonc1-n1nnc(C(=O)N/N=C/c2cccs2)c1-c1ccc2c(c1)OCO2	D1 agonist 102
CC(=O)c1c(C)n(CC(=O)NCc2ccco2)c2ccccc12	TRHR enhancer 35
CCCCn1c(=O)n(-c2cc(OC)ccc2OC)c(=O)c2c3c(sc21)CN(C(C)=O)CC3	none
Cn1nc(C(F)(F)F)c(-c2cccc(C(F)(F)F)c2)c1NC(=O)Nc1ccc(F)cc1	D1 antagonist -31
CCN(CC)C(=O)c1nn(-c2ccc(OC)cc2)c(=O)c2c(N)scc12	none
CN(C)c1cccc(C(=O)N(C)C2CCCN(Cc3ccccc3F)C2)c1 (stereo not given)	TRHR enhancer 31
O=[N+]([O-])c1ccc(-c2cn3nc(-c4ccccc4)c(-c4ccccc4)nc3n2)cc1	none
O=C(C1CCC(Cn2c(=O)c3sccc3n(Cc3ccccc3)c2=O)CC1)N1CCOCC1 (stereo not given)	none
O=C(O)c1ccc(S(=O)(=O)c2ccc3c(c2)C(=O)N(NC(=O)c2ccc(O)cc2)C3=O)cc1	none
COc1cccc(NC(=S)N2CCc3cc(OC)c(OC)cc3C2)c1	none
CCCc1nnc(NC(=O)c2cc3ccccc3o2)s1	D1 antagonist -53
Cc1cccc(-n2c(SCC(=O)Nc3ccc(C)c(C)c3)nc3n[nH]c(C)c3c2=N)c1	none
Cc1ccccc1NC(=O)Nc1ccccc1C(=O)NCc1ccccc1	none
Cn1c(=O)oc2cc(S(=O)(=O)NC3CCCc4ccccc43)ccc21 (stereo not given)	D1 antagonist -36 (no result: D1 potentiator)
O=c1c(-c2cc(-c3ccccc3)nc3c2COc2ccc(Cl)cc2-3)coc2ccccc12	none
Cc1ccc(CN2C(=O)c3ccccc3Sc3ccc(C(=O)NCCCN4CCOCC4)cc32)cc1	D1 agonist 43!
COc1ccc2c(Sc3ccc(Cl)cc3)c(C(=O)N3CCCCC3)[nH]c2c1	none
CC(=O)n1cc(/C=N/NC(=O)c2ccccc2O)c2ccccc21	none
Cc1cccc(NC(=S)NC2CC3CCCC(C2)N3CC(C)C)c1 (stereo not given)	D1 antagonist -58.9
O=C(COc1ccc(N2C(=O)c3ccccc3C2=O)cc1)c1ccccc1	D1 antagonist -32
COc1cc2c(-c3cccc(Cl)c3)nc3c(c(C)nn3-c3ccccc3)c2cc1OC	none
CCCCNC(=S)Nc1ccc(C(F)(F)F)cc1	D1 antagonist -33
COc1ccc(CNC(=O)CSc2nc3ccc(N)cc3s2)cc1	D1 antagonist -32, TRHR agonist 42
COc1ccc(CNc2ncc(-c3ccccc3)n2C)c2ccccc12	none
CCO/C=N/c1c(C#N)c(CC#N)nn1-c1ccccc1	D1 antagonist -33
N#Cc1ccc(OC(=O)c2cc(-c3ccc4c(c3)OCCO4)on2)cc1	D1 agonist 33
CCCC(=O)Nc1ccc(C(=O)/C=C/c2ccc(SC)cc2)cc1	D1 antagonist -48
O=C(CN1CCN(Cc2ccc(Cl)cc2)C1=O)NCCCN1CCN(c2ccc(F)cc2)CC1	none
COc1ccc(CCNC(=O)C(=O)NCC2OCCN2S(=O)(=O)c2ccc3c(c2)OCCO3)cc1 (stereo not given)	none
O=C1c2ccccc2NC(c2ccc(-c3ccccc3F)o2)N1O (stereo not given)	TRHR enhancer 36 (no result: D1 antagonist)
CC(C)N=C(NC#N)SCc1ccccc1F	D1 antagonist -49.2
Cc1cc(C)n(-c2ccc(C(=O)Nc3ccc(S(=O)(=O)NCc4ccco4)cc3)cc2)n1	D1 antagonist -41
CCn1c(SCC(=O)Nc2cc(C)ccc2F)nnc1-c1ccccc1O	none
CC(C)(c1ccccc1)c1ccc(OCCCN2CCNCC2)cc1	D1 agonist 59
COCC(=O)N1CCN(c2ccc([N+](=O)[O-])cc2)CC1	D1 antagonist -32
COC(=O)c1ccc(OC)c(Cn2c(=O)n(-c3cccc(Cl)c3)c(=O)c3c4c(sc32)CN(C(C)=O)CC4)c1	D1 antagonist -40
Cc1ccc(OCC(=O)NNC(=S)NC(=O)C(C)(C)C)c(Br)c1	D1 agonist 82
Cc1cc(C(=O)NNC(=S)NCc2ccccc2)cs1	none
O=C(NCCOc1ccccc1)c1cccc(S(=O)(=O)NCc2ccccc2)c1	D1 antagonist -38
CN(C)CCCNCCCCNC(=O)/C=N/O	none
COc1ccc(C2C=C(c3ccc(Cl)cc3)Nc3nc(NC(C)=O)nn32)cc1 (stereo not given)	D1 agonist 40
CCN(CCCNC(=O)Cn1ncc2c3ccccc3n(C)c2c1=O)c1cccc(C)c1	none
Cc1c(C(=O)NCCc2ccc(S(N)(=O)=O)cc2)sc2nc3n(c(=O)c12)CCCC3	none
CCOC(=O)C1CCN(C(=O)Cn2c(=O)oc3cc(S(=O)(=O)N4CCC(C)CC4)ccc32)CC1	D1 antagonist -39
CC(C)(C)OC(=O)CC12CCCCC1NC(=O)O2 (stereo not given)	none
Cc1ccc(NC(=O)N(Cc2ccco2)Cc2cc3cc(C)cc(C)c3nc2Cl)cc1	none
CN1CCN(C(=O)/C=C/c2ccc([N+](=O)[O-])o2)CC1	D1 antagonist -31.5
O=C(CN1C(=O)CSc2ccc(S(=O)(=O)N3CCCC3)cc21)NCc1ccccc1Cl	none
CCN(CC)CCN(C(=O)c1ccco1)c1nc2c(C)cccc2s1	none
Cc1cc(-c2ccc(C)c(S(=O)(=O)NCc3ccc(Br)cc3)c2)on1	none
COCCNC(=O)CSc1nc2ccccc2c(=O)n1CC1CCCO1 (stereo not given)	D1 antagonist -76
COc1ccc(S(=O)(=O)NCc2cccs2)cc1	D1 antagonist -32.5
CC(=O)Nc1ccc(N2CCc3c(C)c(C#N)c4nc5ccccc5n4c32)cc1	D1 agonist 47
COc1cc(OC)c(C2C=C(c3ccc(C)cc3)Nc3c(C(=O)Nc4ccccc4)cnn32)cc1OC (stereo not given)	D1 antagonist -45
Cc1ccc(C(=O)COC(=O)C(CC(C)C)NC(=O)C2CCC(C)CC2)cc1 (stereo not given)	none
Cc1nc(-c2ccc(NC(=O)c3ccco3)cc2)cs1	none
N#CC1=C(N)OC2=C(CC/C2=C\c2ccc(F)cc2)C1c1ccc(F)cc1 (stereo not given)	D1 antagonist -58.0, TRHR agonist 41.6, D1 agonist 235.1
N#C/C(=C(/O)c1ccc([N+](=O)[O-])s1)c1nc2ccccc2[nH]1	none
COc1ccc(-c2c(C)nn3c4c(cnc23)C(=O)CC(c2ccc(C)cc2)C4)cc1 (stereo not given)	none
CCN(CC)S(=O)(=O)c1ccc(C)c(NC(=S)NC2CCCCC2)c1	D1 antagonist -80
O=C(Cn1cc(S(=O)(=O)Cc2cccc(Cl)c2)c2ccccc21)NCCc1ccccc1	none
O=C(Nc1ccc(C(=O)OCc2cc(=O)n3nc(C4CC4)sc3n2)cc1)c1cccc(F)c1	none
COc1ccc(NC(=O)CSc2nnc(Cc3cccn3C)n2-c2ccc(F)cc2)cc1OC	D1 antagonist -45
Cc1ccc(NC(=O)C(Cc2ccccc2)NS(=O)(=O)c2ccc3c(c2)c(=O)n(C)c(=O)n3C)cc1 (stereo not given)	none
